Source: PubChem BioAssay (National Center for Advancing Translational Sciences (NCATS))
FLuc inh: Firefly luciferase inhibition profiling of diverse chemical library using quantitative high-throughput screening; purified P. pyralis luciferase, luminescence, biochemical; Potency, µM (top dose mostly 115 µM), usual class: inhibitors; 76,000 tested, 2.5% active; further: nearly all actives have a fitted effect of over 65% in size
Target sequence (P08659 whole entry, looked up): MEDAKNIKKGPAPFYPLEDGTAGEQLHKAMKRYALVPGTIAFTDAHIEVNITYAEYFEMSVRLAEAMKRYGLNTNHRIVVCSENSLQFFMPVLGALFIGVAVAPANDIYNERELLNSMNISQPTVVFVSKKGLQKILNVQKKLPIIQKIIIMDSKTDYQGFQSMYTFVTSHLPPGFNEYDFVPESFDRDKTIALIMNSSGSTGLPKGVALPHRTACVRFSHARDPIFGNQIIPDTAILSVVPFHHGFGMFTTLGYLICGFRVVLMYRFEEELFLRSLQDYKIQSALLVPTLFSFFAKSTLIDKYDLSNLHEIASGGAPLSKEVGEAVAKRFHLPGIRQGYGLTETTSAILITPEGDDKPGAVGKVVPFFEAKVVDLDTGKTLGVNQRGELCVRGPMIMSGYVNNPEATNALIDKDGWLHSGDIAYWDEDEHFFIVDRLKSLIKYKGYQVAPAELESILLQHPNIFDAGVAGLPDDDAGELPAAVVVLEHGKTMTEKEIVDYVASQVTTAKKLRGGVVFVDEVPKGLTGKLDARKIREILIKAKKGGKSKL
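Biochemical qHTS: compound (6-point titration) added to 10uM D-luciferin plus 10uM ATP in Tris acetate pH 7.5 buffer with Mg, Tween-20 and BSA, then purified enzyme at 10nM; light output imaged.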
HEK cytotox: Cytotoxic Profiling in HEK 293 Cell Line of Diverse Libraries Using Quantitative High-Throughput Screening. HEK 293 viability, ATP luminescence (CellTiter-Glo), 48-72 h. AID 1345083, 2018. 94,000 tested, 6.6% active. Potency, µM (titrated, usually from 115 µM), for inactives: top-dose activity change, negative = cytotoxicity, actives largely listed as inhibitors; further: nearly all actives have a fitted effect of over 60% in size
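250 HEK 293 cells/well; compound by pintool; incubated 48 or 72 hr at 37 degree Celsius; CellTiter-Glo added, 10 min RT, luminescence imaged.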
3T3 cytotox: Cytotoxic Profiling in NIH 3T3 Cell Line of Diverse Libraries Using Quantitative High-Throughput Screening; NIH 3T3 viability, CellTiter-Glo ATP luminescence, 48-72 h; 94,000 tested, 4.3% active; Potency, µM (top dose mostly 96.7 µM), for inactives: top-dose activity change, negative = cytotoxicity, usual class: inhibitors; further: nearly all actives have a fitted effect of over 55% in size
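ATP-dependent luminescence (CellTiter-Glo) served as the viability signal for NIH 3T3 cells treated with compound for 48 or 72 hr at 37 °C.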
GPT2 inhibitor: Primary qHTS assay for inhibitors of Glutamate pyruvate transaminase 2 (GPT2) | Potency, µM (top dose mostly 57.7 µM), inactives show at the highest dose activity change, negative = inhibition, usual class: inhibitors | 100,000 tested, 0.25% active | Recombinant GPT2, coupled pyruvate oxidase/HRP Amplex Red fluorescence | AID 1671188, 2021; further: nearly all actives have a fitted effect of over 60% in size
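GPT2 10ng/uL, a-KG 250uM, L-Ala 2mM, HEPES pH7.5 + 0.0001% Tween; 30 min RT. Then Amplex mix (PO/HRP/ThPP), 30 min RT dark, fluorescence. AOA 50uM used as positive control.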
NPR1 antag: Natriuretic polypeptide receptor (hNpr1) antagonism - Primary qHTS; Atrial natriuretic peptide receptor 1 (Homo sapiens), P16066; HEK293 hNpr1 GloSensor cGMP, ANP-stimulated luminescence; Potency, µM (titrated, usually from 46.3 µM), for inactives: at the top dose activity change, negative = inhibition, most hits filed as inhibitors; 76,000 tested, 1.6% active; AID 1347048, 2019; calls by dose curve; further: nearly all actives have a fitted effect of over 60% in size
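Compound pre-incubated 30 min at room temperature on GloSensor-loaded HEK293 cells stably carrying hNpr1 and the pGS-40F cGMP biosensor. Stimulation uses hNppA at 0.1 nM final; luminescence is taken at baseline and 20 min post-agonist.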
The depositor's hits bear a star; i = inactive; ? = inconclusive; . = no result shown; [ ] = another dose, or the depositor's remark. Hits are enriched below; roughly 10% of the tested compounds scored in any of these assays. Unless noted, the call rests on the fitted dose curve; in most records, active means well fitted curve in the direction sought with a large enough effect; inconclusive means small, poorly fitted or top-dose-only effect, or another doubt; inactive means no such curve, though single readings can be large; an effect the other way counts as inactive or inconclusive. On the % scale 0 is the no-effect control and ±100 the full control effect; potency means the concentration at half of the fitted maximal effect.

SMILES	FLuc inh	HEK cytotox	3T3 cytotox	GPT2 inhibitor	NPR1 antag
Cc1nc2c(c(-c3ccc(Cl)cc3)n1)CN(C(=O)c1ccccc1)CC2	i	2%	-5%	-4%	3%
O=C(NC1CC1)c1ccc2c(c1)OCCN(c1cccc(OC(F)(F)F)c1)C2	i	?	?	i	?
Cc1nc(-c2nc3c([nH]2)CCCNC3=O)cc(=O)[nH]1	i	-21%	4%	4%	-5%
Cn1ncc2c(-c3ccc(Cl)cc3Cl)cc(C(=O)N3CCN(c4ncccn4)CC3)nc21	.	32µM*	45µM*	-2%	.
O=C(C[C@@H]1CCNC[C@@H]1Cc1cc(-c2ccccc2)on1)NCc1cccs1	i	89µM*	?	?	-3%[70.6 µM]
c1ccc(-c2[nH]ncc2CN2CCCC(N3CCN(c4ccccc4)CC3)C2)cc1 (centres undefined)	i	?	-15%	i	1%
COc1ccc(-c2cc(N3CCC(NC(=O)Cc4ccccc4F)CC3)n[nH]2)cc1	i	?	?	-2%	3%
O=C(c1cc(F)ccc1F)N1CCN(C(=O)c2nnn3c2COC(c2ccc(Cl)cc2)C3)CC1 (centres undefined)	i	35µM*	-25%	3%	?
O=C(NC1CCN(c2cc(-c3ccc(Cl)cc3)[nH]n2)C1)c1ccc2c(c1)OCO2 (centres undefined)	i	?	?	?	-29%
CCCN(C)C(=O)c1csc(N2CCN(c3cccc(Cl)c3)CC2)n1	i	32µM*	?	?	?
COc1ccc(CN2CCOc3nc(Cc4ccccc4)ncc3C2=O)cc1	i	?	?	?	-9%[70.6 µM]
O=C(Nc1ccccc1)N1CCC(CCc2nc(C3CCOCC3)no2)CC1	.	40µM*	?	0%	.
CCOc1ccc2c(n1)CCN(C(=O)Nc1ccc(C)c(C)c1)C2	28µM*	?	?	i	-10%
O=C1NCc2ccccc2CC12CCN(Cc1c[nH]c3ccccc13)CC2	.	?	?	-4%	.
CC(C)NC(=O)c1nc(-c2ccc(Cl)nc2)c2ccccn12	.	?	35µM*	-15%	.
Cc1ccc(CC(=O)N2CCCN(S(C)(=O)=O)c3ccccc32)cc1	i	-22%	18µM*	-3%	0%
O=C(N1CCC2(CC1)CC(N(Cc1ccccc1)C1CC1)CCO2)C1(c2ccccc2)CC1 (centres undefined)	i	40µM*	45µM*	i	?
CC(C)(C)CC(=O)N1CCN2C(=O)c3cc(-c4ccccc4)ccc3NC(=O)[C@H]2C1	i	100µM*	?	5%[88.5 µM]	-1%[70.6 µM]
COc1cccc(CN2C(=O)OC3(CCN(C(=O)C4CCC4)CC3)C2(C)c2cccnc2)c1 (centres undefined)	i	5%	?	-19%	3%
COc1ccccc1N1CCN(C2CCCN(Cc3nc(C(N)=O)no3)C2)CC1 (centres undefined)	i	-13%	-23%	-19%	5%
O=C(Cc1cccc(Cl)c1)N1CCC2(CC1)CCN(Cc1cccs1)c1ccccc1O2	i	25µM*	?	-30%	13%
COc1ccc(S(=O)(=O)N[C@H]2C[C@@H](c3nc(-c4cnccn4)no3)N(C)C2)cc1	i	-1%[172 µM]	-8%[138 µM]	1%[88.5 µM]	7%[70.6 µM]
O=C(Cn1nc2n(c1=O)CCCC2)Nc1ccc2c(c1)OCCO2	20µM*	13%	i	i	-18%
CC(C)CNC(=O)c1ccc2nnc(-c3ccc([S+](C)(=O)[O-])cc3)n2c1	.	-19%	-22%	-12%	.
Cc1noc2c(NCCN3CCOCC3)cc(-c3ccc(Cl)cc3)nc12	i	?	?	-13%[88.5 µM]	-3%[70.6 µM]
SMILES	FLuc inh	HEK cytotox	3T3 cytotox	GPT2 inhibitor	NPR1 antag
O=C1CC2(CCN(Cc3ccc(C(F)(F)F)cc3)CC2)Oc2ccccc21	i	25µM*	?	i	?
COc1cccc(Nc2nc(-c3c(C)noc3C)cc3cc(CN(C)C)oc23)c1	i	45µM*	45µM*	i	1%[70.6 µM]
O=C(Nc1ccccc1)c1nnn2c1CN(Cc1ccccc1)C(=O)CC2	i	i	100µM*	i	0%[70.6 µM]
CN1CCC(C(=O)N2Cc3ccccc3CC3(CCN(Cc4ccc(O)cc4)C3)C2)CC1 (centres undefined)	.	-17%	-11%	i	.
COc1ccc2c(c1)C=C(CN1CCC(CO)(Cc3ccccc3Cl)CC1)CO2	i	18µM*	?	-22%	?
Cc1cccc(OCC(=O)N2[C@@H]3CC[C@H]2CC(NC(=O)c2cnc(C)cn2)C3)c1 (some centres undefined)	i	?	-12%	i	-4%
Cc1cccc(C)c1-c1nc(C(=O)N2CCCC2)n2ccccc12	i	?	?	3%[88.5 µM]	3%[70.6 µM]
O=C(CN1C(=O)NC2(CCOCC2)C1=O)Nc1ccc2c(c1)OCCO2	45µM*	2%	1%	i	3%
COc1ccc(-c2noc([C@@H]3C[C@@H](O)CN3Cc3ccccn3)n2)cc1	?	?	35µM*	2%[88.5 µM]	?
O=C1COc2ccc(-c3ccncc3)nc2CN1Cc1ccccc1F	i	?	89µM*	3%[88.5 µM]	1%[70.6 µM]
COCCC1(C(=O)O)CCCN(C(=O)CCc2c(C)n[nH]c2C)C1 (centres undefined)	i	-9%	-1%	i	-2%
Cc1ccc2c(n1)OC(Cn1cccc1)CN(CCC1=CCCCC1)C2=O (centres undefined)	.	89µM*	?	.	.
c1ccc(CCN2CCNc3cc(NCc4cccnc4)ncc3C2)cc1	i	50µM*	50µM*	i	4%[70.6 µM]
O=C1c2c(nc(COc3cc(F)cc(F)c3)n2Cc2ccccc2)NCCN1Cc1ccccc1	i	25µM*	25µM*	-1%	-30%
COc1ccc2cc(C3CN(C(=O)c4cccn4C)CCO3)ccc2c1 (centres undefined)	4.5µM*	?	40µM*	?	16µM*
CN1CCC(NC(=O)C2(C)CN(Cc3ccccc3)Cc3ccc(Nc4ccccc4)nc32)CC1 (centres undefined)	i	18µM*	16µM*	i	-3%
COc1ccc(-c2n[nH]c3c2CC(=O)N(CC2CCOCC2)C3)cc1F	i	?	?	-3%[88.5 µM]	-1%[70.6 µM]
Cc1cc(-c2cc3c(cn2)CN(CC2CCOC2)CCN3)ccn1 (centres undefined)	?	-30%[172 µM]	?	i	4%[70.6 µM]
O=C(NCc1cccc(C(F)(F)F)c1)C1CCN(c2cnn(CC3CC3)c(=O)c2)C1 (centres undefined)	.	?	?	i	.
CC(C)C1=NOC2(CCN(Cc3c[nH]c4ccccc34)CC2)C1	.	-1%	-2%	-2%	.
Cc1ccc(-c2c(C(=O)CF)n(CCCO)c3ncnc(N)c23)cc1	.	.	.	i	.
